Bioassay records deposited in PubChem BioAssay by National Center for Advancing Translational Sciences (NCATS).
This is a sample that favours compounds with a hit; in the whole collection about 11% have one here.
Vaccinia Venus: vaccinia inhibition (Venus reporter). Vaccinia virus Venus reporter expression, fluorescence. Potency, µM (top dose mostly 36.5 µM), most hits filed as inhibitors. 330,000 tested, 0.46% active. AID 720580; calls by dose curve; tested in A549 cells; further: nearly all actives have a fitted effect of over 30% in size
HCV inh: HCV inhibition. 340,000 tested, 3.4% active. AID 651820. Potency, µM (highest dose often 41.8 µM), actives largely listed as inhibitors. Huh7.5.1 HCVcc-Cre infection, luciferase reporter, 44 h
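HCVcc-Cre virus at an moi near 0.5 was added right after compound to cells cultured 4 h from seeding (1,000 cells/well). Luciferase activity was determined 44 h later, 15 min after substrate addition at RT.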
Pf growth 48h: inhibits P. falciparum growth in the first generation, 48 h; P. falciparum luciferase growth in erythrocytes, 48 h; Potency, µM (top dose mostly 28.7 µM), usual class: inhibitors; AID 504832; 310,000 tested, 5.9% active
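Luciferase-expressing parasites in RBCs, 2% Hct / 0.1% parasitemia final; RPMI 1640 + 0.5% Albumax; 37 C, 5% CO2, one generation; luminescence read-out, lower signal = inhibition.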
NS1 function inh: blocks influenza NS1 protein function; 270,000 tested, 0.4% active; Potency, µM (titrated, usually from 46.1 µM); calls by dose curve; further: actives are rising curves; nearly all actives have a fitted effect of over 50% in size
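Read-out: OD600 growth recovery of NS1-expressing budding yeast. Cells grown overnight at 30C in -URA glucose medium, washed, resuspended and diluted 1:100 in 2% galactose assay medium, pH 6.0. Same strain lacking NS1 served as positive control.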
Vaccinia mCherry: inhibitors of vaccinia virus infection (mCherry reporter signal); Potency, µM (titrated, usually from 36.5 µM), hits mostly inhibitors; 310,000 tested, 0.63% active; Vaccinia virus mCherry reporter infection, fluorescence; AID 720579; calls by dose curve; tested in A549 cells; further: nearly all actives have a fitted effect of over 35% in size
Pf growth 96h: inhibits malaria parasite growth, 96 h | P. falciparum luciferase reporter growth, 96 h | 320,000 tested, 6.9% active | Potency, µM (titrated, usually from 28.7 µM), hits mostly inhibitors
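Parasite growth measured via integrated firefly luciferase reporter in P. falciparum. Infected erythrocytes at 2% hematocrit, 0.05% parasitemia final were treated 96 hours at 37 C under 5% CO2, and luminescence was read.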
Each line names hits and unclear results; the compound was inactive in the other large screens. Unless noted, the call rests on the fitted dose curve; in most records, active means well fitted inhibition curve with a large enough effect; inconclusive means small, poorly fitted or top-dose-only effect, or another doubt; inactive means no such curve, though single readings can be large or run the other way.

CCCn1ncc(CN2CCCC(C(=O)c3cccc(OC(C)C)c3)C2)c1C (configuration not stated)	Pf growth 48h 13µM, Pf growth 96h 12µM (no result: Vaccinia Venus, Vaccinia mCherry)
CCN(CC)S(=O)(=O)c1ccc(Cl)c(C(=O)Nc2nnc(C)s2)c1	HCV inh 22.4µM (no result: Vaccinia Venus, Vaccinia mCherry)
CC(=O)Nc1ccccc1-c1nc(CNC(=O)c2cccc(F)c2)c(C)o1	none (no result: HCV inh, Pf growth 48h, NS1 function inh, Pf growth 96h)
Fc1ccccc1CN1CCCN(C(=S)Nc2cccc(Cl)c2)C1	HCV inh inconclusive, Pf growth 48h 9.3µM, Vaccinia mCherry inconclusive (no result: NS1 function inh)
CCN1CCN(c2ccc(S(=O)(=O)N3CCCCC3)cc2NC(=O)CC(C)c2ccccc2)CC1 (configuration not stated)	Pf growth 48h 9.28µM, Pf growth 96h inconclusive (no result: NS1 function inh)
Cc1nc2ncnn2c(N2CCN(c3cccc(C(F)(F)F)c3)CC2)c1C	HCV inh 0.89µM, Pf growth 48h inconclusive (no result: Vaccinia Venus, Vaccinia mCherry)
Cc1ccc(S(=O)(=O)c2nc(-c3ccco3)oc2SCc2ccc(F)cc2)cc1	none (no result: HCV inh, Pf growth 48h, NS1 function inh, Pf growth 96h)
CC1CN(Cc2c(O)ccc3c(=O)c(-c4ccccc4)coc23)CC(C)O1 (configuration not stated)	none
CCN(Cc1ccccc1)S(=O)(=O)c1cc(C(=O)NCC2CCCCC2)ccc1OC	Vaccinia Venus inconclusive, HCV inh inconclusive, Pf growth 48h inconclusive, Pf growth 96h 11.7µM
O=C(Nc1ccc2c(c1)N(Cc1ccccc1)C(=O)c1ccccc1S2)NC1CC1	Pf growth 48h 6.6µM, Pf growth 96h 12µM (no result: Vaccinia Venus, Vaccinia mCherry)
Cc1ccccc1-n1c(SCc2ccccn2)nc2n[nH]c(C)c2c1=N	Vaccinia Venus inconclusive, HCV inh 11.2µM, Pf growth 48h inconclusive (no result: Vaccinia mCherry)
COC(=O)NC(=C(Cl)Cl)P(=O)(c1ccccc1)c1ccccc1	none (no result: Vaccinia Venus, Vaccinia mCherry)
O=C1c2ccccc2C(=O)N1CCc1c[nH]c2ccccc12	HCV inh inconclusive (no result: Vaccinia Venus, Vaccinia mCherry)
COC(=O)C1=C(C)N(C)C(C)=C(C(=O)OC)C1c1ccncc1	none
OCCCn1c(C2CCCN2c2nc(-c3ccc(Cl)cc3)cs2)nc2cc(Cl)c(N3CCCCC3)cc21 (configuration not stated)	Vaccinia Venus inconclusive, Vaccinia mCherry inconclusive (no result: Pf growth 48h, NS1 function inh, Pf growth 96h)
Cc1ccccc1C(=O)Nc1ccnn1C1CCN(C(C)Cc2ccccc2F)CC1 (configuration not stated)	HCV inh 10µM, Pf growth 48h inconclusive, Pf growth 96h inconclusive (no result: Vaccinia Venus, Vaccinia mCherry)
O=C(O)c1cc(-c2ccccc2)n[nH]1	none (no result: Vaccinia Venus, Vaccinia mCherry)
CCOc1ccc(Br)cc1-c1noc(-c2cccs2)n1	none (no result: Vaccinia mCherry, Pf growth 96h)
O=C(CC(c1ccccc1)c1ccco1)Nc1nccs1 (configuration not stated)	Pf growth 48h 10.4µM, Pf growth 96h 9.28µM
O=C(CSc1ccc2ccccc2c1Br)Nc1cccc(S(=O)(=O)NC2=NCCCCC2)c1	Vaccinia Venus 10µM, NS1 function inh inconclusive, Vaccinia mCherry inconclusive, Pf growth 96h inconclusive
COc1cc(/C=N/NC(=O)c2ccncc2)ccc1OC(C)=O	Pf growth 96h inconclusive (no result: Vaccinia Venus, Vaccinia mCherry)
CC(C)CN1CCN(Cc2cn(C)c3ccccc23)CC1CCO (configuration not stated)	Pf growth 96h inconclusive
COc1cccc(CN2CCN(Cc3nc(-c4cccc(F)c4F)oc3C)CC2=O)c1	HCV inh inconclusive, Pf growth 48h 13µM, Pf growth 96h inconclusive
CCc1n[nH]c2c1/C(=N\O)CC(c1ccccc1)C2 (configuration not stated)	Pf growth 48h inconclusive (no result: Pf growth 96h)
CCN(CC)c1ccc(N=C2C(=O)Nc3ccccc32)cc1	HCV inh inconclusive, Pf growth 48h 3.29µM, Pf growth 96h inconclusive
COc1ccc(CN2C(=O)Cc3c2nc(N)c2c(N)nc(N4CCCCC4)c(C#N)c32)cc1	Pf growth 48h inconclusive, Pf growth 96h inconclusive (no result: Vaccinia Venus, Vaccinia mCherry)
CC1CCN(CCc2nc3cc(NC(=O)Nc4ccccc4)ccc3n2C)CC1	HCV inh inconclusive, Pf growth 48h 6.6µM, Pf growth 96h inconclusive (no result: Vaccinia Venus, Vaccinia mCherry)
Cc1cc(C)c(NC(=O)OCCN2CCOCC2)c(C)c1	Pf growth 96h 0.23µM
Cc1c(C)c2ccc(OC(C)C(=O)N3CC[C@@]4(O)CCCC[C@H]4C3)cc2oc1=O (some centres not stated)	Vaccinia Venus inconclusive, HCV inh inconclusive, Vaccinia mCherry inconclusive, Pf growth 96h 9.3µM
O=[N+]([O-])c1ccc2nc(-c3ccncc3)[nH]c2c1	Pf growth 48h 2.1µM, Pf growth 96h 5.2µM (no result: Vaccinia Venus, Vaccinia mCherry)
O=C(NCCCc1ccccc1)N1CCOCC1	none
CCCCNC(=O)CS(=O)Cc1nc(-c2ccc(C)cc2)oc1C (configuration not stated)	NS1 function inh inconclusive (no result: Pf growth 48h)
O=C(CSc1ncn[nH]1)N1N=C2/C(=C/c3ccco3)CCCC2C1c1ccco1 (configuration not stated)	HCV inh inconclusive, Pf growth 48h 11.7µM (no result: Vaccinia Venus, Vaccinia mCherry, Pf growth 96h)
CN(Cc1cccc(Cl)c1Cl)C(=O)c1ccc(NC(=O)CC#N)cc1	Pf growth 96h 15µM
N#Cc1cc2c(nc1SC1CC(=O)N(c3ccccc3)C1=O)CCC2 (configuration not stated)	none
C=C(C)Cn1c(N2CCCC2)nc2c1c(=O)n(C)c(=O)n2C	none
COc1ccc(OCC(=O)Nc2nccs2)cc1	none
Cc1ccccc1NC(=O)NCCCN1CCCC1	Pf growth 96h 2.3µM (no result: Vaccinia Venus, Pf growth 48h, Vaccinia mCherry)
CCOCCCn1c(SCc2nc3ccccc3s2)nc2ccccc2c1=O	HCV inh 11µM, Pf growth 48h inconclusive, Pf growth 96h inconclusive
Cc1cc(C)cc(NC(=O)C2C3C=CC4(O3)C2C(=O)N(CCN2CCCCC2)C4C(=O)NC2CCCCC2)c1 (configuration not stated)	Pf growth 48h inconclusive, Pf growth 96h 10µM
CC(C)CCn1c(N2CCCC2)nc2c1c(=O)n(C)c(=O)n2C	Pf growth 96h inconclusive (no result: Vaccinia Venus, Vaccinia mCherry)
CCOc1ccccc1/C=N/Nc1ccnc(=O)[nH]1	HCV inh 11.2µM, Pf growth 48h inconclusive, Pf growth 96h inconclusive
CCN(CC)S(=O)(=O)c1ccc(/C=C/C(=O)OCC(=O)NNC(=O)c2ccc(OC)cc2)cc1	none (no result: Vaccinia Venus, NS1 function inh, Vaccinia mCherry)
C=CCNC(=O)CSc1nnc(-c2ccncc2)n1CCc1ccccc1	Pf growth 96h 12µM
CCC(=O)Nc1ccc(NC(=O)c2cccc3c(Br)cccc23)cc1	Pf growth 96h 6.6µM (no result: Vaccinia Venus, Vaccinia mCherry)
Cc1ncc2c(c1CNC(=O)c1ccsc1)CCN(C(=O)c1c(F)cccc1Cl)C2	none (no result: HCV inh, Pf growth 48h, NS1 function inh, Pf growth 96h)
Cc1ccc(Nc2cc(C)nc3nc(C)nn23)cc1	Pf growth 48h inconclusive, NS1 function inh inconclusive
COCCCn1c(C(=O)N2CCOCC2)cc2c(=O)n3cccc(C)c3nc21	none (no result: Pf growth 48h, NS1 function inh, Pf growth 96h)
COc1ccc(NC(=O)Cn2c(=O)n(-c3ccc(C)c(C)c3)c(=O)c3c4c(sc32)CCCCC4)cc1Cl	none (no result: HCV inh, Pf growth 48h, NS1 function inh, Pf growth 96h)
CCC(CC)C(=O)Nc1cccc(-c2nc3ccccc3s2)c1	none (no result: HCV inh, Pf growth 48h, NS1 function inh, Pf growth 96h)
